Measurements: publication PMC5540273 (PLoS ONE, 2017)

Assays:
[1] = system: PIK3CB
[2] = system: PAK4
[3] = system: PIM1
[4] = system: PIK3CD
[5] = system: T1, PIK4CB
T1 construct: gene PI4KB

[6] = system: PDGFRB
[7] = system: PIM2
[8] = system: RAF1
[9] = system: PLK1
[10] = system: PLK2
[11] = system: PLK3
[12] = system: PIK3CA
[13] = system: RIPK2
[14] = system: PIK3CG
[15] = system: RIOK2
[16] = system: PRKD1
[17] = system: PRKD2
[18] = system: PRKCI
[19] = system: RET
[20] = system: NLK
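Also: kd values determined as follow-up on hits from a single-replicate KINOMEscan panel screen.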

In the case of `O=c1cc(N2CCOCC2)nc2n(Cc3cccc(C(F)(F)F)c3)ccn12` [GSK2297543], the Kd [1] is reported as 140 nM.
`O=C1Cc2cc(Nc3nc(NCc4cccc(S(=O)(=O)C(F)(F)F)c4)ncc3C(F)(F)F)ccc2N1` showed a Kd [2] of over 10000 nM and a Kd [3] of over 10000 nM.
For `O=c1cc(N2CCOCC2)nc2n(Cc3cccc(Cl)c3Cl)c(C3CC3)nn12` [GSK2358994], the Kd [1] was 0.94 nM and the Kd [4] was 820 nM.
In the case of `NS(=O)(=O)c1cccc(-c2ccc3ncc(N4CCOCC4)nc3c2)c1` [GSK1535721], the Kd [5] is reported as 860 nM.
In the case of `Cc1ccc(NC(=O)c2ccnc(N3CCN(C)CC3)c2)cc1-c1ccc(C(=O)NCC2CC2)cc1` [GW775604], the Kd [6] is reported as 300 nM.
`Cc1nnc(-c2ccc3occ(-c4ccc(C(C)O)cc4)c3c2)o1` (stereo not drawn) gave a Kd [7] of 940 nM and a Kd [8] of over 10000 nM.
With `C[C@@H](Oc1cc(-n2cnc3ccc(NC(=O)NC(C)(C)C)cc32)sc1C(N)=O)c1ccccc1Cl` [GSK346294] the Kd [9] was 7.3 nM, the Kd [10] was 77 nM and the Kd [11] was 150 nM.
`O=C(NCCNc1ccnc(Nc2ccc(F)cc2)n1)Nc1ccccc1F` [GSK1379880] gave a Kd [9] of over 10000 nM.
In the case of `[2H]C([2H])(c1cccc(C(F)(F)F)c1C)n1ccn2c(=O)nc(N3CCOCC3)cc12` [GSK2336394], the Kd [1] is reported as 51 nM.
For `N#Cc1c(N2CCOCC2)sc(-c2ccn[nH]2)c1-c1ccc(Cl)cc1`, the Kd [12] was 32 nM and the Kd [1] was 750 nM.
With `c1ccc(-c2cc(-c3c[nH]nc3-c3ccccn3)ccn2)cc1` [GW576604] the Kd [13] was 7600 nM.
`NS(=O)(=O)c1cccc(-c2ccc3nccc(-c4cccc(S(N)(=O)=O)c4)c3c2)c1` [GW867253] showed a Kd [14] of 81 nM and a Kd [5] of 32 nM.
Work on `COc1ccc(COc2cc(-n3cnc4ccccc43)sc2C(N)=O)cc1` [GSK1024304] yielded a Kd [1] of over 10000 nM, a Kd [9] of 37 nM and a Kd [10] of 250 nM. For the same compound, the Kd [11] was 380 nM and the Kd [15] was 76 nM.
`Cc1cccc(-c2nc(Nc3ccc4ncsc4c3)c3ccccc3n2)n1` [GW867588] was tested, and the Kd [16] was 16 nM and the Kd [17] was 22 nM.
`Cc1nnc(-c2ccc3ncc(-c4ccc(S(C)=O)cc4)n3c2)o1` (stereo not drawn) was tested, and the Kd [6] was 490 nM.
`COc1ccc(S(=O)(=O)NC2CCN(c3cc(C)nc(Nc4cccc(C#N)c4)n3)CC2)cc1.O=C(O)C(F)(F)F` [GSK1653539] gave a Kd [1] of over 10000 nM.
`Cc1cn2c(=O)cc(N3CCOCC3)nc2n1Cc1cccc(Cl)c1Cl` [GSK2334006] showed a Kd [1] of 2.4 nM and a Kd [4] of 120 nM.
In the case of `Cc1c(Cn2c(C)nn3c(=O)cc(N4CCOC(C)C4)nc23)cccc1C(F)(F)F` (stereo not drawn) [GSK2344444], the Kd [1] is reported as 0.67 nM and the Kd [4] is reported as 80 nM.
`Fc1ccc(-c2ncn(CCCN3CCOCC3)c2-c2ccccn2)cc1` [SB-211742] was tested, and the Kd [18] was over 10000 nM.
In the case of `O=c1cc(N2CCOCC2)nc2n(Cc3cccc(F)c3)ccn12` [GSK2297430], the Kd [1] is reported as 55 nM.
With `Cc1cccc(Cn2ccn3c(=O)cc(N4CCOCC4)nc23)c1` [GSK2297542] the Kd [1] was 23 nM.
Work on `O=c1cc(N2CCOCC2)nc2n(Cc3cccc4ccccc34)ccn12` [GSK2333389] yielded a Kd [1] of 2.9 nM, a Kd [4] of 150 nM and a Kd [19] of over 10000 nM.
In the case of `O=C(Nc1n[nH]c2cc(-c3cccc(F)c3)ccc12)C1CC1` [SB-735464], the Kd [20] is reported as 87 nM.
